Assay results as given in PubChem BioAssay (EPA / NIEHS).
The source made the active and inactive calls. The calls were made as follows: active = hit-call score of the fitted dose curve at least 0.9, where 1 is the maximum; inactive = score below 0.9.

Tests used:
[1] = tested on: TTR (gene 7276); experiment: CCTE_GLTED_hTTR_0.125uM: CCTE's human Transthyretin (hTTR) Inhibition Assay, with 0.125uM TTR, Great Lakes Toxicology and Ecology Division (GLTED) Lab (AID 2284431);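 also: hits lower the fluorescence signal relative to DMSO baseline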
Summary of the method: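 TTR at 0.125uM incubated 2 h with test chemical; displacement of bound ANSA read by fluorescence (ex 380, em 475). Activity is signal loss versus DMSO baseline.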

[2] = Tanguay_ZF_120hpf_ANY: Oregon State University Tanguay Lab 120 Hour Post-fertilization zebrafish Assay for Any Mortality and Malformation (AID 2284404)
Summary of the method: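 Dechorionated Tropical 5D wild-type embryos, one per well from 6 hpf, static exposure in sealed, dark plates at 28C until 120 hpf, 0.64% DMSO final. Brightfield scoring of mortality and malformations as binary presence/absence, pooling 13 morphology endpoints.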

[3] = CCTE_Padilla_ZF_Score.Craniofacial: CCTE's 144 Hour Post-fertilization zebrafish Assay Score for Craniofacial Malformation, Padilla Lab (AID 2284405)
Summary of the method: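 Craniofacial defects were scored at 6 dpf by two blinded observers using stereomicroscopy. Exposure of wild-type embryos began at 6–8 hpf in sealed wells of 10% Hanks' solution at 26C, with chemical removed by rinsing at 5 dpf.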

[4] = CCTE_Padilla_ZF_Score.Edema: CCTE's 144 Hour Post-fertilization zebrafish Assay Score for Edema Malformation, Padilla Lab (AID 2284406)
Summary of the method: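 Edema scored at 6 dpf by two blinded observers under a stereo microscope, in single outbred wild-type larvae exposed from 6-8 hpf in sealed wells (Hanks', 26C, 14:10 h light) and chemical-free after a 5 dpf rinse.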

[5] = CCTE_Padilla_ZF_Score.Spine: CCTE's 144 Hour Post-fertilization zebrafish Assay Score for Spine Malformation, Padilla Lab (AID 2284407)
Summary of the method: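 Spine malformation scored at 6 dpf by two independent blinded observers under stereomicroscope, after static sealed exposure from 6–8 hpf at 26C in Hanks' solution with rinse on 5 dpf. Positive-direction fit against DMSO control.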

[6] = CCTE_Padilla_ZF_Score.Swim_bladder: CCTE's 144 Hour Post-fertilization zebrafish Assay Score for Swim Bladder Malformation, Padilla Lab (AID 2284408)
Summary of the method: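 Swim bladder inflation scored at 6 dpf by two blinded observers under a stereo microscope. Exposure ran from 6–8 hpf in sealed wells of 10% Hanks' at 26C, with rinsing at 5 dpf; DMSO served as baseline.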

[7] = CCTE_Padilla_ZF_Score.Position: CCTE's 144 Hour Post-fertilization zebrafish Assay Score for Position, Padilla Lab (AID 2284409)
Summary of the method: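 Wild-type zebrafish embryos (with chorions) exposed singly from 6–8 hpf in sealed wells of Hanks' solution at 26C, rinsed at 5 dpf. At 6 dpf, blinded assessors scored abnormal water-column position by brightfield stereomicroscopy, relative to DMSO.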

[8] = CCTE_Padilla_ZF_Score.Living: CCTE's 144 Hour Post-fertilization zebrafish Assay Score for Viability, Padilla Lab (AID 2284410);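 also: larval death at 6 dpf judged by absent heartbeat or coagulation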
Summary of the method: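 Mortality at 6 dpf, judged as absent heartbeat or coagulation by two blinded observers, after sealed static exposure beginning at 6–8 hpf at 26C. Larvae were rinsed free of chemical at 5 dpf, and activity was fitted relative to DMSO.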

[9] = CCTE_Padilla_ZF_Score.General: CCTE's 144 Hour Post-fertilization zebrafish Assay Score for General Malformation, Padilla Lab (AID 2284411)
Summary of the method: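 Malformation, death and hatching were scored at 6 dpf by two blinded observers under a stereo microscope. Embryos were dosed singly from 6-8 hpf in sealed plates of 10% Hanks' at 26C and rinsed on 5 dpf; DMSO baseline.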

[10] = CCTE_Padilla_ZF_Score.Tail: CCTE's 144 Hour Post-fertilization zebrafish Assay Score for Tail Malformation, Padilla Lab (AID 2284414)
Summary of the method: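 Tail malformations were scored at 6 dpf by two blinded assessors under a stereo microscope. Chorionated embryos had been exposed from 6-8 hpf in sealed wells of 10% Hanks' at 26 C, then rinsed free of chemical at 5 dpf.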

[11] = CCTE_Padilla_ZF_Score.Blood_pooling: CCTE's 144 Hour Post-fertilization zebrafish Assay Score for Blood Pooling, Padilla Lab (AID 2284415)
Summary of the method: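 Blood pooling was scored at 6 dpf under a stereo microscope by two blinded assessors, fitted upward against DMSO. Single embryos were dosed at 6–8 hpf in 10% Hanks', kept sealed at 26C (14:10 h cycle) and rinsed at 5 dpf.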

[12] = CCTE_Padilla_ZF_Score.Any: CCTE's 144 Hour Post-fertilization zebrafish Assay Score for Any Mortality or Malformation, Padilla Lab (AID 2284416)
Summary of the method: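 Wild-type zebrafish embryos with chorions, one per well in 10% Hanks' from 6–8 hpf, dosed in sealed plates at 26 C, 14:10 h light:dark; rinsed at 5 dpf; blinded scoring at 6 dpf for death or malformation, versus DMSO.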

**Q.** For `Nc1ccc(Oc2ccc(N)cc2)cc1`, which AC50 [1] is on record?
**A.** 17.7 µM (active)

**Q.** For `Brc1ccc(Oc2ccccc2)cc1`, which AC50 [1] is on record?
**A.** 50 µM (active)

**Q.** For `c1ccc(NNc2ccccc2)cc1`, which AC50 [1] is on record?
**A.** 33.3 µM (active)

**Q.** Which AC50 [1] does the source give for `Cc1cc(N=Nc2ccccc2C)ccc1N` here?
**A.** 0.0179 µM (active)

**Q.** With `Nc1cc(Cl)cc(C(=O)O)c1Cl` as the compound, how does the AC50 [1] read?
**A.** 8.24 µM (active)

**Q.** For `Nc1ccc(N=Nc2ccccc2)cc1`, which AC50 [1] is on record?
**A.** 0.593 µM (active)

**Q.** For `c1ccc(N=Nc2ccccc2)cc1`, which AC50 [1] is on record?
**A.** 28 µM (active)

**Q.** For `CS(=O)(=O)NC(=O)c1cc(Oc2ccc(C(F)(F)F)cc2Cl)ccc1[N+](=O)[O-]`, which AC50 [1] is on record?
**A.** 6.19 µM (active)

**Q.** For `CCNS(=O)(=O)C(F)(F)C(F)(F)C(F)(F)C(F)(F)C(F)(F)C(F)(F)C(F)(F)C(F)(F)F`, which AC50 [2] is on record?
**A.** 62.1 µM (active)

**Q.** And the outcome [3]?
**A.** inactive

**Q.** What about the AC50 [4] of the same compound?
**A.** 2.86 µM (active)

**Q.** And the outcome [5]?
**A.** inactive

**Q.** And the AC50 [6]?
**A.** 3.57 µM (active)

**Q.** And the outcome [7]?
**A.** inactive

**Q.** What about the AC50 [8] of the same compound?
**A.** 22.2 µM (active)

**Q.** And the AC50 [9]?
**A.** 3.11 µM (active)

**Q.** What about the outcome [10] of the same compound?
**A.** inactive

**Q.** And the outcome [11]?
**A.** inactive

**Q.** And the AC50 [12]?
**A.** 3.96 µM (active)

**Q.** And the AC50 [1]?
**A.** 1.05 µM (active)

**Q.** For `[Cl-].[Cl-].[Hg+2]`, which AC50 [1] is on record?
**A.** 6.05 µM (active)

**Q.** With `CCC(C)c1ccc(O)cc1` (configuration not stated) as the compound, how does the AC50 [1] read?
**A.** 4.66 µM (active)
